The values that follow come from PubChem BioAssay (EPA / NIEHS).

Records with an inconclusive call do not appear. Some structures have more than one record in an assay (separate samples or runs), and their calls can disagree. Active and inactive are the calls of the source. The calls were made as follows, unless noted: active = hit-call score of the fitted dose curve at least 0.9, where 1 is the maximum; inconclusive = response in the unintended direction; inactive = score below 0.9.

Assay [1] concerns the target Agonist Androgen Response Element (ARE), AR (gene 367) (UniProt P10275). Kind of assay: OT_AR_ARELUC_AG_1440: Odyssey Thera (OT) 24-hour CHO-K1 Luciferase Assay for Agonist Androgen Response Element (ARE) (AID 2283379). An outline of the steps:
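CHO-K1 cells carrying an ARE-driven luciferase reporter were exposed to compounds for 24 h. Luminescence was then read after adding a D-luciferin/ATP mix, and activity was scored as a gain in signal over DMSO vehicle.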

In assay [2] the target is Estrogen receptor beta (Homo sapiens) (UniProt Q92731). Kind of assay: OT_ER_ERbERb_1440: Odyssey Thera (OT) 24-hour HEK293T Protein-Complementation Assay for Estrogen Receptor-beta/-beta Homodimer (AID 2283380).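 Also: scored as signal increase over DMSO baseline for both agonists and antagonists.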 An outline of the steps:
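HEK293T cells stably expressing ER beta LBD (aa 310-547) homodimer fragment-complementation reporter, dosed 24 h. Cells formaldehyde-fixed, Draq5-stained; gain in nuclear (agonist) or nuclear plus cytoplasmic (antagonist) fluorescence versus DMSO read by laser scanning cytometry.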

In assay [3] the target is Retinoic acid receptor RXR-alpha (Homo sapiens) (UniProt P19793). Put plainly: OT_NURR1_NURR1RXRa_1440: Odyssey Thera (OT) 24-hour HEK293T Protein Complementation Assay for Nurr1/retinoid X receptor (RXR) (AID 2283386). An outline of the steps:
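HEK293T cells were dosed with compound and read 24 h later by fluorescence intensity in a protein-fragment complementation format, where Nurr1–RXRα interaction reconstitutes a split reporter. Activity was fitted as gain of signal relative to DMSO baseline.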

In assay [4] the target is Peroxisome proliferator-activated receptor gamma (Homo sapiens) (UniProt P37231). Kind of assay: OT_PPARg_PPARgSRC1_0480: Odyssey Thera (OT) 8-hour Protein-Complementation Assay for Peroxisome Proliferator-activated Receptor Gamma / SRC-1 Co-activator (AID 2283387).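 Also: nuclear to cytoplasmic split Venus YFP fluorescence ratio reporting PPARg SRC-1 interaction.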 An outline of the steps:
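HEK293T transiently transfected with PPARg and SRC-1 fused to Venus YFP fragments, compounds 8 h at 37C. Fixed, Draq5-stained cells imaged; nuclear/cytoplasmic 488 nm fluorescence ratio over at least 350 cells per image; gain fitted versus DMSO.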

Read-out in assay [5]: Tumor necrosis factor receptor superfamily member 6 (Homo sapiens) (UniProt P25445)
Kind of assay: LTEA_HepaRG_FAS: Life Technologies and Expression Analysis (LTEA) Assay for Fas cell surface death receptor (FAS) using HepaRG (AID 2283447; active = hit-call score of the fitted dose curve at least 0.9, where 1 is the maximum; inactive = score below 0.9). Particulars: mRNA level, 48 h; actives raise or lower the signal. An outline of the steps: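 Differentiated HepaRG cells in serum-free induction medium were exposed 48 h to 8 half-log concentrations up to 100 uM in 0.5% DMSO, in duplicate. FAS mRNA was measured by qRT-PCR normalised to ACTB, GAPDH and POLR2A; bidirectional fit versus DMSO.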

Assay [6] concerns the target Bile acid receptor (Homo sapiens) (UniProt Q96RI1). Kind of assay: OT_FXR_FXRSRC1_0480: Odyssey Thera (OT) 8-hour HEK293T Protein-Complementation Assay for Farnesoid X receptor/SRC-1 Co-activator (AID 2283383). An outline of the steps: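 HEK293T cells expressing FXR and SRC-1 fused to reporter fragments were dosed with compound for 8 h; fluorescence from the reconstituted reporter marked co-activator recruitment. Gain of signal was fitted against the DMSO baseline.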

The target is the same in assay [7]. Put plainly: OT_FXR_FXRSRC1_1440: Odyssey Thera (OT) 24-hour HEK293T Protein-Complementation Assay for Farnesoid X receptor/SRC-1 Co-activator (AID 2283384). An outline of the steps: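 HEK293T cells were dosed with compound and read 24 h later by fluorescence intensity from protein-fragment complementation reporting FXR/SRC-1 co-activator interaction. Gain of signal was fitted relative to DMSO negative control as baseline.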

The target in assay [8] is Peroxisome proliferator-activated receptor gamma (Homo sapiens) (UniProt P37231). Kind of assay: OT_PPARg_PPARgSRC1_1440: Odyssey Thera (OT) 24-hour Protein-Complementation Assay for Peroxisome Proliferator-activated Receptor Gamma/ SRC-1 Co-activator (AID 2283388). An outline of the steps:
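Cells carrying the PPARg/SRC-1 fragment-complementation reporter receive compound for 24 hours, are fixed and counterstained with Draq5, then imaged. Increased nuclear relative to cytoplasmic YFP fluorescence above DMSO baseline indicates binding activity.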

Assay [9] in a line: CEETOX_H295R_OHPREG: CeeTox H295R High-throughput Steroidogenesis Assay for OH-Pregnenolone (OHPREG) (AID 2283434; active = hit-call score of the fitted dose curve at least 0.9, where 1 is the maximum; inactive = score below 0.9). The following applies: actives raise or lower the signal. An outline of the steps:
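H295R cells pre-stimulated 48 h with 10 uM forskolin, then exposed 48 h to chemical in 0.1% DMSO. 17alpha-hydroxypregnenolone in medium quantified by MTBE extraction and HPLC-MS/MS; bidirectional fit versus DMSO, viability checked by MTT.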

Assay [10] in a line: CEETOX_H295R_PROG: CeeTox H295R High-throughput Steroidogenesis Assay for Progesterone (PROG) (AID 2283442; active = hit-call score of the fitted dose curve at least 0.9, where 1 is the maximum; inactive = score below 0.9). The following applies: actives raise or lower the signal. An outline of the steps:
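Measured analyte is progesterone secreted by H295R cells at 48 h of chemical treatment, following 10 uM forskolin priming. Quantitation used HPLC-MS/MS against a 7-point standard curve; cytotoxicity was checked by MTT absorbance.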

Assay [11] can be described thus: CEETOX_H295R_11DCORT: CeeTox H295R High-throughput Steroidogenesis Assay for 11-Deoxycortisol (11DCORT) (AID 2283432; active = hit-call score of the fitted dose curve at least 0.9, where 1 is the maximum; inactive = score below 0.9). Particulars: actives raise or lower the signal. An outline of the steps: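 H295R cells prestimulated 48 h with 10 uM forskolin, then exposed 48 h to chemical in 0.1% DMSO. 11-Deoxycortisol in medium quantified by HPLC-MS/MS after MTBE extraction; bidirectional fit versus DMSO. MTT viability read in same wells.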

Assay [12] can be described thus: CEETOX_H295R_ANDR: CeeTox H295R High-throughput Steroidogenesis Assay for Androstenedione (ANDR) (AID 2283436; active = hit-call score of the fitted dose curve at least 0.9, where 1 is the maximum; inactive = score below 0.9). Particulars: actives raise or lower the signal. An outline of the steps:
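H295R cells, following OECD 456 with minor changes, exposed to chemicals for 48 h. Androstenedione in the medium was quantified by HPLC-MS/MS after MTBE extraction. Fitting was bidirectional versus DMSO; chemicals were diluted until MTT viability was ≥70%.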

The nature of assay [13]: CEETOX_H295R_CORTIC: CeeTox H295R High-throughput Steroidogenesis Assay for Corticosterone (CORTIC) (AID 2283437; active = hit-call score of the fitted dose curve at least 0.9, where 1 is the maximum; inactive = score below 0.9;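 also: corticosterone secreted into medium quantified by mass spectrometry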). Particulars: actives raise or lower the signal. An outline of the steps:
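H295R adrenal cells prestimulated 48 hours with 10 uM forskolin, then exposed 48 hours to chemical in 0.1% DMSO. Corticosterone in medium measured by HPLC-MS/MS after MTBE extraction; MTT viability in the same wells; bidirectional fit versus DMSO.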

The nature of assay [14]: CEETOX_H295R_CORTISOL: CeeTox H295R High-throughput Steroidogenesis Assay for Cortisol (AID 2283438; active = hit-call score of the fitted dose curve at least 0.9, where 1 is the maximum; inactive = score below 0.9;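 also: cortisol secreted into medium quantified by LC-MS/MS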). Particulars: actives raise or lower the signal. An outline of the steps:
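H295R human adrenal cells were prestimulated 48 h with 10 uM forskolin, then exposed 48 h to test chemical (0.1% DMSO final). Medium cortisol was quantified by HPLC-MS/MS after MTBE extraction; bidirectional fitting relative to DMSO baseline.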

A short description of assay [15]: CEETOX_H295R_DOC: CeeTox H295R High-throughput Steroidogenesis Assay for DOC (AID 2283439; active = hit-call score of the fitted dose curve at least 0.9, where 1 is the maximum; inactive = score below 0.9). The following applies: actives raise or lower the signal. An outline of the steps:
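H295R adrenal cells prestimulated 48 h with 10 uM forskolin, then exposed 48 h to test chemical (0.1% DMSO final). Medium 11-deoxycorticosterone extracted with MTBE, quantified by HPLC-MS/MS; bidirectional fit versus DMSO baseline; MTT viability in same wells.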

The target of assay [16] is Estrogen receptor (Homo sapiens) (UniProt P03372). Kind of assay: OT_ERa_GFPERaERE_0480: Odyssey Thera (OT) 8-hour HeLa Transcription Induction Assay for Estrogen Receptor (AID 2283381; active = hit-call score of the fitted dose curve at least 0.9, where 1 is the maximum; inactive = score below 0.9). An outline of the steps:
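HeLa cells dosed with compound and imaged by fluorescence microscopy at 8 h; GFP induction from an ERE reporter quantified by high-content image analysis and fitted as gain of signal against DMSO baseline.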

Assay [17] has the same target. Kind of assay: OT_ERa_GFPERaERE_0120: Odyssey Thera (OT) 2-hour HeLa Transcription Induction Assay for Estrogen Receptor (AID 2283382). An outline of the steps:
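HeLa cells were dosed with test chemical and read 2 hours later for GFP-ERα/ERE-linked fluorescent protein induction by fluorescence microscopy. Gain-of-signal was fitted relative to DMSO baseline, quantified by high content image analysis.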

For assay [18], the target named is Retinoic acid receptor RXR-alpha (Homo sapiens) (UniProt P19793). Kind of assay: OT_NURR1_NURR1RXRa_0480: Odyssey Thera (OT) 8-hour HEK293T Protein Complementation Assay for Nurr1/retinoid X receptor (RXR) (AID 2283385). An outline of the steps:
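HEK293T cells expressing Nurr1 and RXRα fused to reporter fragments were dosed with compound for 8 hours. Complex formation was read as fluorescence intensity and analysed as gain of signal against DMSO as baseline.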

Chain of Peroxisome proliferator-activated receptor gamma (Homo sapiens) (P37231 whole entry, looked up, the tested form may be a part): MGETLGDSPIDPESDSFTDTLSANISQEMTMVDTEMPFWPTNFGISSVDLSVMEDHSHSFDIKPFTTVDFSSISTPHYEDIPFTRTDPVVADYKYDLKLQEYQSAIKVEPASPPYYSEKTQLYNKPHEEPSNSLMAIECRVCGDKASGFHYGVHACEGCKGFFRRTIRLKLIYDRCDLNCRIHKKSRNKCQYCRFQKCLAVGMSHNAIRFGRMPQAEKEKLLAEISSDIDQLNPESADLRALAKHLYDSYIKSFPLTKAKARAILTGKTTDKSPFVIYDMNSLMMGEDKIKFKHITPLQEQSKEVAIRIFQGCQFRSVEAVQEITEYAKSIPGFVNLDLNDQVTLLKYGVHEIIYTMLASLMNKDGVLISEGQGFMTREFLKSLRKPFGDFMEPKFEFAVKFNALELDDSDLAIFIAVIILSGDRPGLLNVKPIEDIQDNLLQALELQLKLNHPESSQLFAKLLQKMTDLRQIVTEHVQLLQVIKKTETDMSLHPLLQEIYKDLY
Chain of Bile acid receptor (Homo sapiens) (Q96RI1 whole entry, looked up, the tested form may be a part): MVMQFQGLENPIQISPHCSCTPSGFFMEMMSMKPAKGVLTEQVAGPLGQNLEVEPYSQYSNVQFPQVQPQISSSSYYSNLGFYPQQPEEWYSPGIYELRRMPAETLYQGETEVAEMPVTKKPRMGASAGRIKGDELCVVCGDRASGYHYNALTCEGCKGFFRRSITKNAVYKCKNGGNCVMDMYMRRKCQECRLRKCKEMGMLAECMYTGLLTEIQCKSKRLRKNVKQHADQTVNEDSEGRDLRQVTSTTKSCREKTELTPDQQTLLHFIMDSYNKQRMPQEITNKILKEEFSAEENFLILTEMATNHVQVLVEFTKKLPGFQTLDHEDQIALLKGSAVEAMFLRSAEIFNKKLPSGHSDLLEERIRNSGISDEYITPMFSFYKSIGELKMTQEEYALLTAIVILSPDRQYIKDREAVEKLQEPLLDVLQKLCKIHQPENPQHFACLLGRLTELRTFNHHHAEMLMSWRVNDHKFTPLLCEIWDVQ
Chain of Retinoic acid receptor RXR-alpha (Homo sapiens) (P19793 whole entry, looked up, the tested form may be a part): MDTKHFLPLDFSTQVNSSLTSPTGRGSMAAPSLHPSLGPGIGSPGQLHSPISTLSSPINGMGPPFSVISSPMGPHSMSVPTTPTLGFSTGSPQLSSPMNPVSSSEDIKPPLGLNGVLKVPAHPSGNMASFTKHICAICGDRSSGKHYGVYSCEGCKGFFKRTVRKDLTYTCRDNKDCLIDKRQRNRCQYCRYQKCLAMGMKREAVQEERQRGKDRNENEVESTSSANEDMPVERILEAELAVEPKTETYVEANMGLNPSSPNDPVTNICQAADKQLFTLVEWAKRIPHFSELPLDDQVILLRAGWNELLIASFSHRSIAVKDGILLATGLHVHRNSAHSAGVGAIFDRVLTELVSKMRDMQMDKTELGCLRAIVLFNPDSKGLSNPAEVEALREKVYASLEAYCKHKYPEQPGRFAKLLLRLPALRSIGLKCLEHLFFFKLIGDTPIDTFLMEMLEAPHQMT
Chain of Estrogen receptor (Homo sapiens) (P03372 whole entry, looked up): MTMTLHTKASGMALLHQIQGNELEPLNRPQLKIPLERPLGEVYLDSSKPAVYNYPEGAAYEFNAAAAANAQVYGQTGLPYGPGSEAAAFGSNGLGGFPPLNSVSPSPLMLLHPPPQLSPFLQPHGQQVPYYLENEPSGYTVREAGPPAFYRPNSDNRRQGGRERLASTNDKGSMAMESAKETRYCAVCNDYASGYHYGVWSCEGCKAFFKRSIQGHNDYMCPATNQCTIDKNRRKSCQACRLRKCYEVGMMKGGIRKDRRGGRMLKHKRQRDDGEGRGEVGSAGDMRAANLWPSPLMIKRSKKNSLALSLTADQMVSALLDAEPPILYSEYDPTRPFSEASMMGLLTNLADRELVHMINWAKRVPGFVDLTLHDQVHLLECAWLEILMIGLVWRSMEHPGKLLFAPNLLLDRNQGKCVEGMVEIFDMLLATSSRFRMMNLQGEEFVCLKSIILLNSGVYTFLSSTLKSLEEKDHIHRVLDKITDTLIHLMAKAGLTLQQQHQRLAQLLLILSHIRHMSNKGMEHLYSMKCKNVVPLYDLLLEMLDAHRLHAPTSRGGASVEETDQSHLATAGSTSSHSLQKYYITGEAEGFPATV
Chain of Estrogen receptor beta (Homo sapiens) (Q92731 whole entry, looked up, the tested form may be a part): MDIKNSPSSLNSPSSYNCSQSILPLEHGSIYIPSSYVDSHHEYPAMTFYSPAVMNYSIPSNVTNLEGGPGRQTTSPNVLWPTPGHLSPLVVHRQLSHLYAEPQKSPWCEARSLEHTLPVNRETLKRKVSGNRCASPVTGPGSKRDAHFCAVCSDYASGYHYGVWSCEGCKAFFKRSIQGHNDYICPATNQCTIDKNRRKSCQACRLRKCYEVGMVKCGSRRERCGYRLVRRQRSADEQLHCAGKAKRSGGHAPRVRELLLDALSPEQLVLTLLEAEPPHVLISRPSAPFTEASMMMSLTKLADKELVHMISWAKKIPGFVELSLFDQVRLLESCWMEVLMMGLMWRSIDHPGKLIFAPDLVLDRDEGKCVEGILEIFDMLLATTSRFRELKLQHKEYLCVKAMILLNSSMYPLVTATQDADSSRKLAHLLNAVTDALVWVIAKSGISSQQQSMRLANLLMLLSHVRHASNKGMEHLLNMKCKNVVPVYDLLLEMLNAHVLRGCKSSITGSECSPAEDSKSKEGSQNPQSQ
Chain of Agonist Androgen Response Element (ARE), AR (gene 367) (P10275 whole entry, looked up): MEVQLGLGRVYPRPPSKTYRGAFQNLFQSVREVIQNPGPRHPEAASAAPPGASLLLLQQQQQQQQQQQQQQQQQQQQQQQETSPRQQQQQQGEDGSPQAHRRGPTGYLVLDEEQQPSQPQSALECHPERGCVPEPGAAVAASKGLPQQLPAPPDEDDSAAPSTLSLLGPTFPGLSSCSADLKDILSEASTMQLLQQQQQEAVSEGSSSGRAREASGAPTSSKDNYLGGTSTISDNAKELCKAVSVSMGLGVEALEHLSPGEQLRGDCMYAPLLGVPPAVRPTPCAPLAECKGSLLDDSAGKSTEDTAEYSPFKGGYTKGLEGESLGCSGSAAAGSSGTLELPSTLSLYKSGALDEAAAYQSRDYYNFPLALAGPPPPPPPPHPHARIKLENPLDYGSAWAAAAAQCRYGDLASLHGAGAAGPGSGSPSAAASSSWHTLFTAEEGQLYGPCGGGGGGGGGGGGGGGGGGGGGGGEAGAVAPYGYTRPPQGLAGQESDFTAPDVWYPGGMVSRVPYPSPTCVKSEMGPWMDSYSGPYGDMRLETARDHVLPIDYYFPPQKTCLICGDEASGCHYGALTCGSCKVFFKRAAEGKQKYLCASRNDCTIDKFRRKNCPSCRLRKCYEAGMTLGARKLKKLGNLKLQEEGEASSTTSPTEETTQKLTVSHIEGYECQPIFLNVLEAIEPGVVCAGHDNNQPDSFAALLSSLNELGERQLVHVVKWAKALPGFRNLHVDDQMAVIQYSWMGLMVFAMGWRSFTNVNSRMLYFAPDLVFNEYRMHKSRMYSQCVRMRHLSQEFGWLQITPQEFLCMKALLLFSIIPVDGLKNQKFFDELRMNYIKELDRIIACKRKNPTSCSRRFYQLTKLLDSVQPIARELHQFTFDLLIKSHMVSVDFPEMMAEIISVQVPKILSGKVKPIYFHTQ

`Cc1nn(-c2cc(NS(C)(=O)=O)c(Cl)cc2Cl)c(=O)n1C(F)F`: the molecule was classed as inactive in assay [1], in assay [2], in [3], in [4] and in [5].

Turning to `CCCSP(=O)(OCC)Oc1ccc(Br)cc1Cl` (stereo not given), the outcome in assay [2], in [7], in assay [3], in assay [4], in assay [8] and in assay [9] was inactive. Also, the molecule was classed as inactive in [10] and in assay [5]. For the same molecule, the AC50 in assay [6] is 25 µM (active).

In the case of `Cc1ccn2nc(S(=O)(=O)Nc3c(F)cccc3F)nc2n1`, the molecule was called inactive in assay [2], in assay [6], in [7], in assay [3], in [4] and in [5].

Consider `COc1ccc(C(=CC(=O)N2CCOCC2)c2ccc(Cl)cc2)cc1OC`, for which the outcome in [2], in assay [3], in assay [4], in [11], in assay [9] and in [12] was inactive. Moreover, the result in assay [13], in [15], in [10] and in assay [5] was inactive. Besides, the results for the AC50 in [6], in assay [7] and in assay [14] were 31.5 µM (active), 76.3 µM (active) and 35.2 µM (active), respectively.

In the case of `COc1cccc(C(=O)NN(C(=O)c2cc(C)cc(C)c2)C(C)(C)C)c1C`, the molecule was classed as inactive in assay [2], in assay [3], in [4], in assay [9], in assay [10] and in [5]. For the same molecule, the values for the AC50 in [6] and in assay [7] were 14.7 µM (active) and 27 µM (active), respectively.

Regarding `COP(=O)(OC)OC(Br)C(Cl)(Cl)Br` (stereo not given), the molecule was classed as inactive in assay [2], in assay [16], in [17], in assay [6], in [7] and in assay [3]. For the same molecule, the molecule was classed as inactive in [4] and in assay [5].

As for `COP(=O)(OC)SCn1c(=O)oc2cc(Cl)cnc21`, the molecule was called inactive in assay [1], in [16], in assay [17], in [18], in assay [4] and in assay [5].

Turning to `Cc1cc(C2CC2)nc(Nc2ccccc2)n1`, the AC50 in [2] is 50 µM (active); in [6], 20.4 µM (active). Moreover, the call in [16], in assay [17], in assay [7], in [3], in assay [4] and in assay [8] was inactive. For the same molecule, the outcome in assay [5] was inactive.

As for `CC(C)N(C(=O)SCC(Cl)=C(Cl)Cl)C(C)C`, the molecule was called inactive in assay [2], in [3] and in assay [5]. Besides, the AC50 in assay [6] is 21.9 µM (active); in assay [7] it was 80.5 µM (active); in assay [3], 77.9 µM (active).

A word on the AC50: it is the midpoint of the concentration-response curve, whichever way the signal moves.
